PI4K2A inh = inhibitors of human PI4K2A; purified PI4K2A, ADP-Glo luminescence, 1 h; active compounds read low; activity change, negative = inhibition, % at 76.9 µM; 0.13% of 420,000 active; AID 1346378; in the data active means activity change below about -50%; inconclusive means mostly about -30% to -49%
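PI4K2A activity was measured by ADP-Glo luminescence: enzyme (4 ug/mL stock) and phosphatidylinositol (1.2 mM stock) in Tris pH 7.5/MgCl2/EGTA/Triton X-100 buffer were reacted with ATP (300 microM stock) for one hour at ambient temperature.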
VDR inh = inhibitors of human vitamin D receptor; 0.93% of 400,000 active; Potency, µM, usual class: inhibitors; VDR-SRC2-3 peptide fluorescence polarization, 2 h
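After 23 nl compound addition and a short centrifugation, plates sat for 2 hours at ambient temperature; polarization of fluorescence then indicated loss of VDR binding to peptide SRC2-3.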
GCN5L2 inh = inhibitors of human GCN5L2 histone acetyltransferase. Q92830. GCN5L2 HAT assay, ThioGlo1 CoA-SH fluorescence. 0.21% of 390,000 active. Potency, µM (doses to about 58.9 µM), actives largely listed as inhibitors. AID 504327
Target sequence (Q92830 whole entry, looked up): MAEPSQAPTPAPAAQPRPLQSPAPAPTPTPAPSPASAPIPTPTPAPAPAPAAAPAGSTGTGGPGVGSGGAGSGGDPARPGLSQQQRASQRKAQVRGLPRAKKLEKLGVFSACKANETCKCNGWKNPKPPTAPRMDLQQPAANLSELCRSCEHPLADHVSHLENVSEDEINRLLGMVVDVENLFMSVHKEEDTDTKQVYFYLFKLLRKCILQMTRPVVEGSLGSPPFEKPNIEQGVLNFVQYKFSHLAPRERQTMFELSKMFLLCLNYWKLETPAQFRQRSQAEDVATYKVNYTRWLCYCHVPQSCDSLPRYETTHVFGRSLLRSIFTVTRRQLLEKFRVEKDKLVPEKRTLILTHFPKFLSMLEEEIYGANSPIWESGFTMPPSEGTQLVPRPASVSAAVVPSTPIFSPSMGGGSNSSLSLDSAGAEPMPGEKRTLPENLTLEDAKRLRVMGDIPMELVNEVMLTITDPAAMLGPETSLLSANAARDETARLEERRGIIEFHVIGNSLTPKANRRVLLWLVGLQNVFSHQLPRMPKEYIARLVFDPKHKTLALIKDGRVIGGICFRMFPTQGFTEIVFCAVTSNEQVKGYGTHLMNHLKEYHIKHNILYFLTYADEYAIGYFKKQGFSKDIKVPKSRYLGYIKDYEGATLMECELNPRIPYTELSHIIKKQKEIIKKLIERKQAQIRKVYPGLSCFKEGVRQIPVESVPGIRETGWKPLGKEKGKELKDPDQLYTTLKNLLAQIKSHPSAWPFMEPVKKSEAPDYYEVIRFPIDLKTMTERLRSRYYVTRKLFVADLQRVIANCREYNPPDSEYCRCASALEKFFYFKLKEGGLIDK
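ThioGlo1-coupled HAT assay: 20nM GCN5L2, 70uM acetyl-CoA, 75uM H3(1-25) peptide, pH 7.5. Fluorescence read at 340/540nm at start and after 20 min at room temperature.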
GLS inhibitor = glutaminase GLS (human) inhibition; O94925; 0.21% of 410,000 active; GLS enzymatic activity, qHTS titration; Potency, µM (top dose mostly 45.5 µM), usual class: inhibitors; AID 624170
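Read-out is an Amplex red fluorescence increase coupled through glutamate oxidase and HRP, measured before and after 30 min room-temperature incubation. hKGA is in 45 mM KH2PO4 (pH 8.2) with 0.02% Tween-20; glutamine added as 1mM solution.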
PLK1 PBD block = PLK1 (human) polo-box domain binding inhibition. Plk1 PBD binding of FITC phosphopeptide, fluorescence polarization. Potency, µM, actives largely listed as inhibitors. 2.8% of 360,000 active; further: series mostly up to about 57 µM; nearly all actives have a fitted effect of over 65% in size
Each line names hits and unclear results; the compound was inactive in the other large screens; ! = not confirmed by another sample. Hits are enriched below; roughly 3.1% of the tested compounds scored in any of these assays. Unless noted, the call rests on the fitted dose curve; in most records, active means well fitted curve in the direction sought with a large enough effect; inconclusive means small, poorly fitted or top-dose-only effect, or another doubt; inactive means no such curve, though single readings can be large; an effect the other way counts as inactive or inconclusive.

COc1cc(/C=C(\C#N)C(=O)N2CCOCC2)cc(Br)c1O	PLK1 PBD block 21µM
COc1ccc(-c2nn3c(-c4cc(-c5ccccc5)n[nH]4)nnc3s2)cc1	none (no result: PI4K2A inh, GCN5L2 inh, GLS inhibitor, PLK1 PBD block)
CN1C2CCC1CC(NC(=O)n1c(=O)[nH]c3ccccc31)C2 (stereo unspecified)	none (no result: PI4K2A inh, VDR inh, GCN5L2 inh, PLK1 PBD block)
Nc1nnc(SC2CCCC2)s1	VDR inh inconclusive, PLK1 PBD block 27µM
CS(=O)(=O)n1nc(OC(=O)c2cc(Br)ccc2Cl)cc1N	VDR inh inconclusive, PLK1 PBD block 10.6µM
COC1=C(OC)C(=O)C(CC=C(C)CCC=C(C)CCC=C(C)CCC=C(C)CCC=C(C)CCC=C(C)CCC=C(C)CCC=C(C)CCC=C(C)CCC=C(C)C)=C(C)C1=O	none (no result: PI4K2A inh, VDR inh, GCN5L2 inh, PLK1 PBD block)
Cc1cc(Cl)ccc1NNC(=O)c1cccs1	VDR inh inconclusive, GLS inhibitor inconclusive
CC(C(=O)OCC(=O)c1ccccc1)N1C(=O)c2ccccc2C1=O (stereo unspecified)	VDR inh inconclusive, PLK1 PBD block 30µM
S=c1[nH]c2ccccc2n1CCOc1ccccc1	VDR inh inconclusive, PLK1 PBD block 18.9µM
CC(=O)NC1C(OCc2ccccc2)OC(CO)C(OC(C)=O)C1OC(C)=O (stereo unspecified)	none
Cc1cccc(N(C)c2cc(C)nc3nc(C)nn23)c1	PLK1 PBD block 30µM
COc1cc(/C=C2\SC(N)=NC2=O)cc(OC)c1	VDR inh inconclusive, PLK1 PBD block 13µM
N#C/C(=C\c1ccc(C#N)cc1)C(=O)c1ccccc1	VDR inh 79µM, PLK1 PBD block 4.7µM
Cc1cc2c(c(SCC(=O)N(C)c3ccccc3)n1)C(=O)OC2	none
Cc1ccccc1Cn1c(=O)n(CCCCC(=O)NCc2ccccc2Cl)c(=O)c2ccccc21	none (no result: PLK1 PBD block)
Cc1ccc([N+](=O)[O-])cc1Nc1nc(N2CCCC2)nc(N2CCCC2)n1	VDR inh 79µM, PLK1 PBD block 19µM
O=C(Nc1ccc(C(=O)N2CCCCC2)cc1)c1ccccc1	PI4K2A inh inconclusive (no result: GCN5L2 inh)
Cc1ccc2nc(-c3ccccc3N)[nH]c2c1	PI4K2A inh inconclusive, VDR inh inconclusive, PLK1 PBD block 30µM
Cc1cc2nc(-c3ccc(SCc4ccc(C(=O)O)cc4)nc3)[nH]c2cc1C	GCN5L2 inh inconclusive, PLK1 PBD block 18.9µM
Cc1ccc(-c2cc(C(F)(F)F)n3nc(C(=O)Nc4ccon4)cc3n2)cc1C	VDR inh 89µM, GLS inhibitor inconclusive
Cc1cc(C)c2c(=O)n(CC(=O)NC3CCCC3)sc2n1	VDR inh 10µM, GCN5L2 inh inconclusive, PLK1 PBD block 1.9µM
CC1SC(=S)N(c2ccc(N(C)C)cc2)C1=O (stereo unspecified)	VDR inh 32µM, GCN5L2 inh inconclusive, PLK1 PBD block inconclusive
Oc1c(I)cc(I)c2cccnc12	VDR inh 35.5µM!, PLK1 PBD block inconclusive
C[C@H]1C2CC(OC(=O)Nc3cccc(C(F)(F)F)c3)C(C2)[C@H]2CCCCN21 (stereo partly specified)	none (no result: VDR inh, GCN5L2 inh, GLS inhibitor, PLK1 PBD block)
COc1cccc(C=C2Cc3ccccc3C2=O)c1	none (no result: VDR inh, GCN5L2 inh)
COc1ccc(CCNC(=S)NC2CCN(Cc3ccccc3)CC2)cc1	PLK1 PBD block 29.9µM
COc1ccccc1Nc1ccc(N)cc1	GLS inhibitor 11.2µM
O=C(N/N=C/c1ccco1)c1cccc(N2CCCC2=O)c1	none
COc1ccccc1NC(=O)OC1CCC12CCCCC2 (stereo unspecified)	none (no result: VDR inh, GCN5L2 inh, GLS inhibitor, PLK1 PBD block)
CCOc1ccc(OCCn2c(=S)[nH]c3ccccc32)cc1	VDR inh inconclusive, PLK1 PBD block 13.4µM
Cc1cc(C(=O)O[C@H]2CCC[C@@]3(C(=O)N(Cc4ccccc4)c4ccccc43)[C@H]2NC(=O)CCc2ccccc2)no1	none (no result: VDR inh, GCN5L2 inh, GLS inhibitor, PLK1 PBD block)
Cc1ccc(-c2cc(C(=O)NN=Cc3c(O)ccc4ccccc34)[nH]n2)cc1C	none (no result: VDR inh, GCN5L2 inh, GLS inhibitor, PLK1 PBD block)
Cn1cnc2c1c(=O)n(Cc1ccc(F)cc1Cl)c(=O)n2C	GLS inhibitor 8.91µM
N#CC1c2ccccc2C=CN1C(=O)N(c1ccccc1)c1ccccc1 (stereo unspecified)	VDR inh 70.8µM (no result: GCN5L2 inh)
COC(CNC(=O)CCc1c(C)nc2c(-c3ccc(F)cc3)c(C)nn2c1C)OC	PLK1 PBD block 30µM
O=C1CC(c2ccco2)CC2=C1C=Nc1ccccc1N2 (stereo unspecified)	none
O=C(O)Cn1c2ccccc2c2n[nH]c(=S)nc21	PLK1 PBD block 27µM

Screening data deposited in PubChem by National Center for Advancing Translational Sciences (NCATS).
